# Gal4-VP16 FLuc: inhibits Gal4-VP16 luciferase reporter, ROR gamma counter-screen; Drosophila S2 Gal4-VP16 UAS-luciferase, luminescence, 20 h; Potency, µM (titrated, usually from 53.6 µM), without a hit: at the top dose activity, negative = inhibition, usual class: inhibitors; 310,000 compounds, 3.5% hits;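 further: Gal4-VP16 expression switched on by copper sulfate through the metallothionein promoter; nearly all actives have a fitted effect of over 50% in size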
# RORg inh: blocks mouse ROR gamma transcriptional activity. 310,000 compounds, 5.4% hits. Drosophila S2 Gal4-RORgamma UAS-luciferase reporter, 20 h. Potency, µM (top dose mostly 53.6 µM), for the others: at the highest dose activity change, negative = inhibition, actives largely listed as inhibitors. AID 2551; further: nearly all actives have a fitted effect of over 60% in size
#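 Drosophila S2 cells stably expressing Gal4-DBD/mouse RORγ fusion under metallothionein promoter plus UAS-luciferase; compound 1 h, then 700 uM CuSO4 induction for 20 h at ambient temperature; inhibition read as reduced luminescence.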
# DT40 TDP1 CPT: DT40-hTDP1 cell growth loss with CPT | chicken DT40 Tdp1-/-;hTDP1 cells + 20 nM CPT, ATP luminescence, 48 h | Potency, µM (doses to about 46.2 µM), inactives show at the top dose activity change, negative = growth inhibition, most hits filed as inhibitors | 420,000 compounds, 12% hits | AID 686979; further: nearly all actives have a fitted effect of over 55% in size
#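 Cell growth measured by CellTiter-Glo luminescence after a minimum 48 h, 37 C compound exposure with 20 nM CPT in Tdp1-knockout DT40 cells stably expressing hTDP1, seeded 400/well; qHTS titration format.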
# TDP1 block: TDP1 (human) enzyme inhibition; Q9NUW8; recombinant TDP1, AlphaScreen DNA substrate cleavage; Potency, µM (series often up to 130 µM), for inactives: at the top dose activity change, negative = inhibition, actives largely listed as inhibitors; 350,000 compounds, 0.28% hits; further: nearly all actives have a fitted effect of over 40% in size
# Target sequence (Q9NUW8 whole entry, looked up): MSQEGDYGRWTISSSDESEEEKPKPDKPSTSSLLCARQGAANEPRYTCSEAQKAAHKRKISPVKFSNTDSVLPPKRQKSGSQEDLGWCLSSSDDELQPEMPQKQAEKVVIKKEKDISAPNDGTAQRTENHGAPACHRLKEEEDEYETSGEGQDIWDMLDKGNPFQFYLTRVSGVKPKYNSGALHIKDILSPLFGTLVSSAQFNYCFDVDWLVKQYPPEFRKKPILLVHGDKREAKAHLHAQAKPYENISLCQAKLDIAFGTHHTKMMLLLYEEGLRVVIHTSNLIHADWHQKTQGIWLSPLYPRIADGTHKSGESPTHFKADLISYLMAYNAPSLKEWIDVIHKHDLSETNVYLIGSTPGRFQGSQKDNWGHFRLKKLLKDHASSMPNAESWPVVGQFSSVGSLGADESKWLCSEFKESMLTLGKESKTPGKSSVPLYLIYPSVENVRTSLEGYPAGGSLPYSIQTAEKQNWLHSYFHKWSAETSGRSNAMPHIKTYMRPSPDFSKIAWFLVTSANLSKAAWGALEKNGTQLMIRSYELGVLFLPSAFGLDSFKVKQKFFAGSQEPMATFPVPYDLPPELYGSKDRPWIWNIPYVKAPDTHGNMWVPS
#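 Tdp1 1 nM final; 15 min RT w/ cpd; substrate 15 nM, 5 min; beads 10 ug/ml, 10 min; AlphaScreen read. Neg ctrl: no enzyme.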
# DT40 TDP1 no CPT: qHTS for Inhibitors of human tyrosyl-DNA phosphodiesterase 1 (TDP1): qHTS in cells in absence of CPT; Potency, µM (titrated, usually from 46.2 µM), for the others: at the highest dose activity change, negative = growth inhibition, hits mostly inhibitors; DT40 Tdp1-/- hTDP1 cells, no CPT, ATP luminescence, 48 h; AID 686978, 2013; 420,000 compounds, 15% hits; further: nearly all actives have a fitted effect of over 55% in size
#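 Chicken DT40 Tdp1-/- cells stably complemented with human TDP1 were seeded at 400 cells/well with DMSO in place of 20 nM camptothecin. After compound pinning, cells grew at least 48 hr at 37 °C; viability read by CellTiter-Glo luminescence.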
# Active calls of the source: *; ? = inconclusive; / = no result shown; [ ] = remark or other dose. The list is not random: actives were taken first. Their share in the collection is about 19%. The call rests on the fitted dose curve; in most records, active means well fitted curve in the direction sought with a large enough effect; inconclusive means small, poorly fitted or top-dose-only effect, or another doubt; inactive means no such curve, though single readings can be large; an effect the other way counts as inactive or inconclusive. On the % scale 0 is the no-effect control and ±100 the full control effect; potency means the concentration at half of the fitted maximal effect.
SMILES,Gal4-VP16 FLuc,RORg inh,DT40 TDP1 CPT,TDP1 block,DT40 TDP1 no CPT
Nc1cccn2c(-c3ccc(Cl)cc3)cnc12,2%,-14%,?,8%,18µM*
CCc1nc2ccc(C(=O)Nc3cccc(OCC(=O)N(C)C)c3)cn2c1N(CCN(C)C)CC1CC1,/,/,0%,/,0%
CCCN1CCC(=O)N([C@H](CSc2ccc(C)cc2)Cc2ccccc2)CC1,-10%,34%,29µM*,4%,?
CCN(C(=O)CSc1nc(-c2ccc(C(C)C)cc2)no1)c1ccccc1,/,/,15µM*,3%,?
COc1ccc(NC2CCCN(C(=O)CSc3ccccn3)C2)cc1OC (stereo not given),14%,2%,-21%,2%,-1%
C[C@@H]1C[C@@H]2OC(=O)[C@]3(C)[C@H]2[C@@H](OC3(C)O)[C@]2(C)C(=O)CC[C@H]12 (stereo not given in full),3%,-11%,/,/,/
Cc1c(CC=C(Cl)Cl)c(=O)[nH]c2c(C)cccc12,-7%,3%,-8%,6%,-1%
Cc1ccc(C)c(Cn2c(C(C)NC(=O)c3ccc(F)cc3)nc3ccccc32)c1 (stereo not given),/,/,-3%,0%,?
COc1cccc(C(=O)N2c3ncnn3C3(CCCCC3)[C@@H]3CCCC[C@@H]32)c1,/,/,?,5%,?
CC(C)(C)NC(=O)C1c2ccccc2OCC(=O)N1C1CC1 (stereo not given),/,/,6%,/,-17%
Cc1ccc(-n2c(=O)c3oc4ccccc4c3n(Cc3cccc(F)c3)c2=O)cc1C,/,/,26µM*,0%,?
Cc1ccc2c(c1)-c1c(c(C(=O)N3CCN(c4cc(C)ccc4C)CC3)nn1C)CS2,/,/,?,-1%,15µM*
O=C(Nc1cccc(Cl)c1)C1CCN(c2nc3ccccc3nc2C(F)(F)F)CC1,/,/,?,5%,21µM*
CC(C)(C)c1cc(S(=O)(=O)CCc2ccccn2)cc(C(C)(C)C)c1F,-9%,-45%,13µM*,3%,15µM*
Cc1ccc(-c2nn(-c3cc(N4CCNCC4)ccc3[N+](=O)[O-])c(=O)c3ccccc23)cc1,-7%,-12%,3.7µM*,7%,4.1µM*
CCOc1ccc(Nc2oc(-c3ccc(Cl)cc3)nc2C#N)cc1,?,-38%,?,4%,4.1µM*
O=C(Cc1ccccc1)NNC(=O)c1cnccn1,?,-8%,4%,5%,-5%
CCCCC1=CC2=CC(=O)C(C)(OC(=O)CC)C(=O)C2=CN1CCCCO (stereo not given),-6%,-1%,16%,5%[12.3 µM],-4%
CCCCCCCCN1[C@@H](CC(=O)O)c2cc(F)ccc2S1(=O)=O,/,/,0%,/,3%
CCN(C(=O)COC(=O)C1CC1)c1c(N)n(Cc2ccccc2)c(=O)[nH]c1=O,/,/,-3%,2%,4%
C[C@H](N)C(=O)O,12%,10%,1%,?,-4%
Fc1ccc(-c2oncc2-c2nnnn2-c2ccccc2)cc1F,-10%,-2%,7%,2%,-6%
O=C(CSc1n[nH]c(-c2cccs2)n1)NCc1ccc2c(c1)OCO2,3%,8%,-1%,-4%,-14%
COc1ccccc1N1CCN(C(=O)c2oc3ccccc3c2NC(=O)C(C)Oc2ccccc2)CC1 (stereo not given),/,/,?,4%,16µM*
COc1ccc(OCC(=O)NCCNC(=O)c2cccnc2)cc1,-12%,-21%,-1%,0%[0.0935 µM],2%
SMILES,Gal4-VP16 FLuc,RORg inh,DT40 TDP1 CPT,TDP1 block,DT40 TDP1 no CPT
Cc1ccc(-n2c(Cc3cccs3)nnc2SCC(N)=O)cc1,2%,-5%,-2%,-6%,-5%
COC(=O)N1N=C(c2ccccc2)CC1(O)C(F)(F)F (stereo not given),1%,-2%,-5%,-2%,4%
CC(Cc1ccccc1)NC(=O)/C=C/c1ccc([N+](=O)[O-])cc1 (stereo not given),3%,22%,26µM*,5%,18µM*
COCC(=O)N(C)C1(c2nnnn2CCOC(=O)Nc2ccc(Cl)cc2)CCCCC1,-12%[10 µM],11%,2%,5%,-6%
O=C(NCCCN1CCN(c2ccc(F)cc2)CC1)c1ccc2nc(Cc3ccccc3)oc2c1,/,/,13µM*,8%,21µM*
OC1(c2cccc(C(F)(F)F)c2)CCN(Cc2nnnn2CCc2ccccc2)CC1,5%,24%,23µM*,0%,21µM*
CCOc1ccccc1NC(=O)CN1CCC(NC(=O)c2ccccc2C)CC1,-5%,15%,23µM*,/,23µM*
CCOC(=O)N1CCN(c2nc(-c3ccccc3)c3ccccc3n2)CC1,8%,4%,-26%,/,26µM*
Cc1cc(=O)oc2c(C)c(OC(C)C(=O)NCCCn3ccnc3)ccc12 (stereo not given),1%,-13%,-4%,2%,15%
CCN(C(=O)CSc1nnc(-c2cc(OC)c(OC)c(OC)c2)o1)c1ccccc1,/,/,15µM*,/,5.8µM*
C=CC[C@@H](CC(=O)N(CCO)Cc1ccccc1)C(=O)N[C@@H](COC(=O)[C@@H](CC=C)Cc1ccc(F)cc1)Cc1ccccc1,/,/,21µM*,0%,21µM*
Cc1ccc(Cc2c(-c3ccc(C)cc3)nc3ccc(Br)cn23)cc1,/,/,21µM*,/,23µM*
COc1ccc2[nH]cc(CCNc3ccnc(-c4ccc(N(C)C)cc4)n3)c2c1,?,?,1µM*,/,0.92µM*
CCOc1ccc(S(=O)(=O)N2CCC(C(=O)N3CCOCC3)CC2)cc1Cl,5%,-4%,?,/,?
CCc1cccc(NC(=O)CS(=O)Cc2nc(-c3ccc(C)cc3)oc2C)c1 (stereo not given),-4%,11µM*,?,5%,16µM*
CC(=O)NC(Cc1ccc(F)cc1)C(=O)NC1CCN(C(=O)Nc2cccc(C)c2)CC1 (stereo not given),6%,22%,23%,2%,0%
CCOC(=O)N(CC)OC(=O)Nc1ccc(Cl)cc1,8%,29%,-12%,-4%,-7%
O=c1c2ccccc2[nH]c2ccc(O)cc12,-2%,-3%,16%,40µM*,-25%
COc1ccc(NC(=S)Nn2cnnc2)c(OC)c1,0%,?,-4%,8%,-6%
CCc1cccc(NC(=O)CCC(=O)N2CCSc3ccccc32)c1,3%,8%,?,0%,?
CCc1cc(=O)oc2c3c(cc(OCC(=O)NCc4cccnc4)c12)OC(C)(C)CC3,?,-28%,?,/,21µM*
COc1cccc(C(=O)NC2=NC(c3ccccc3F)CC(=O)N2)c1 (stereo not given),/,/,0%,3%,-7%
